This is part of a sample that, as a whole, favours compounds with a hit. Of some 79,000 tested, about 15% had one in any assay. Activity calls are given as the source filed them. No stated cut-off is given here; in the data, active means growth inhibition above about 70%; inactive means the rest.
What was measured:
[1] = NCI Yeast Anticancer Drug Screen. Data for the rad52 strain (AID 147);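 further: 0% = growth of vehicle-treated control cultures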; details: S. cerevisiae rad52 mutant growth inhibition, stronger effect = higher value
Method in brief: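 Read-out: growth inhibition versus vehicle-treated controls. Cells were a DNA repair-deficient yeast strain treated with compounds.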

[2] = NCI Yeast Anticancer Drug Screen. Data for the wt1 strain (AID 149);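 further: 0% = growth of vehicle-treated wt1 cultures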; details: S. cerevisiae wt1 strain (SPY 50644) growth inhibition, stronger effect = higher value
Method in brief: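 Compounds are added to wt1 yeast cultures. Growth is then measured. Inhibition is expressed relative to vehicle-treated controls.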

[3] = NCI Yeast Anticancer Drug Screen. Data for the rad50EPP+ strain (AID 151);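 further: 0% = growth of vehicle-treated control cultures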; details: S. cerevisiae rad50 mutant strain, stronger effect = higher value
Method in brief: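 Growth inhibition read against vehicle controls in rad50EPP+ yeast, a strain altered in DNA damage repair, after compound exposure.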

[4] = NCI Yeast Anticancer Drug Screen. Data for the rad50 strain (AID 155);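 further: 0% = growth of vehicle-only cultures of the same strain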; details: S. cerevisiae rad50 strain growth inhibition, stronger effect = higher value
Method in brief: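 Inhibition values express reduced yeast growth in compound-treated cultures relative to vehicle-treated controls.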

[5] = NCI Yeast Anticancer Drug Screen. Data for the mec2-1 strain (AID 157); details: S. cerevisiae mec2-1 strain, stronger effect = higher value
Method in brief: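 Yeast mec2-1 mutant treated with compound. Readout: growth inhibition vs vehicle controls.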

[6] = NCI Yeast Anticancer Drug Screen. Data for the rad14 strain (AID 159);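 further: 0% = growth of vehicle-treated control cultures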; details: S. cerevisiae rad14 strain growth inhibition, stronger effect = higher value
Method in brief: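 A mutant yeast strain defective in DNA damage repair is treated with compound; inhibition of its growth is scored against untreated, vehicle-exposed cultures.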

[7] = NCI Yeast Anticancer Drug Screen. Data for the sgs1 mgt1 strain (AID 161);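 further: 0% = growth of cultures given vehicle only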; details: S. cerevisiae sgs1 mgt1 strain, stronger effect = higher value
Method in brief: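 Inhibition of yeast growth, normalised to vehicle-treated controls, is reported for a strain bearing genetic alterations in DNA damage repair.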

[8] = NCI Yeast Anticancer Drug Screen. Data for the CLN2oe strain (AID 163);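 further: 0% = growth of vehicle-only control cultures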; details: S. cerevisiae CLN2oe strain, stronger effect = higher value
Method in brief: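 Read-out: yeast growth inhibition, expressed relative to vehicle-only controls. The strain bears an engineered cell-cycle alteration.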

[9] = NCI Yeast Anticancer Drug Screen. Data for the cln2 rad14 strain (AID 165);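 further: 0% = growth equal to vehicle treated cultures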; details: S. cerevisiae cln2 rad14 strain, stronger effect = higher value
Method in brief: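 cln2 rad14 yeast strain; compound exposure; growth inhibition read vs vehicle controls.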

[10] = NCI Yeast Anticancer Drug Screen. Data for the bub3 strain (AID 167); details: S. cerevisiae bub3 mutant strain, stronger effect = higher value
Method in brief: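 Steps: expose the mutant yeast strain to compound; grow alongside vehicle-treated cultures; measure growth; express inhibition against the vehicle cultures.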

[11] = NCI Yeast Anticancer Drug Screen. Data for the wt2 strain (AID 169);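 further: 0% = growth of vehicle-treated yeast cultures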; details: S. cerevisiae wt2 strain growth inhibition, stronger effect = higher value
Method in brief: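 Read-out: growth inhibition versus vehicle-treated control cultures after compound exposure of the yeast strain.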

[12] = NCI Yeast Anticancer Drug Screen. Data for the mlh1 strain (AID 171);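 further: 0% = growth of vehicle-treated control cultures of the same strain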; details: S. cerevisiae mlh1 strain growth inhibition, stronger effect = higher value
Method in brief: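 Read-out: growth inhibition versus vehicle controls. Strain: engineered yeast with a defined DNA repair or cell cycle defect, compound-treated.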

[13] = NCI Yeast Anticancer Drug Screen. Data for the sgs1 strain (AID 173);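 further: 0% = growth of vehicle-only control cultures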; details: S. cerevisiae sgs1 mutant, stronger effect = higher value
Method in brief: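 Read-out: yeast growth inhibition relative to vehicle controls, following compound exposure of a strain with a defined DNA repair/cell cycle alteration.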

[14] = NCI Yeast Anticancer Drug Screen. Data for the mlh1 rad18 strain (AID 175); details: S. cerevisiae mlh1 rad18 strain growth inhibition, stronger effect = higher value
Method in brief: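 Yeast w/ defined DNA-repair lesions; compound exposure; growth vs vehicle controls → % inhibition.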

[15] = NCI Yeast Anticancer Drug Screen. Data for the rad18 strain (AID 177); details: S. cerevisiae rad18 mutant growth inhibition, stronger effect = higher value
Method in brief: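 Readout: growth inhibition vs vehicle controls. Cells: genetically altered yeast strain, DNA repair defect.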

[16] = NCI Yeast Anticancer Drug Screen. Data for the mgt1 strain (AID 153); details: S. cerevisiae mgt1 mutant growth inhibition, stronger effect = higher value
Method in brief: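 mgt1 yeast grown with test compound; read-out is growth inhibition versus vehicle-treated cultures.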

[17] = at 5.0 µM (retest, dose inferred, filed as 0.5)
[18] = at 50.0 µM (retest, dose inferred, filed as 5.0)

Measured: growth inhibition

O=C1C=CC(=O)N1c1ccc(Br)cc1Cl
active: [1]; at 1.2 µM 91% | [1]; at 3.7 µM 101% | [1]; at 11.0 µM 99% | [1]; at 33.0 µM 99% | [1]; at 100.0 µM 99% | [2]; at 1.2 µM 95% | [2]; at 3.7 µM 101% | [2]; at 11.0 µM 99% | [2]; at 33.0 µM 99% | [2]; at 100.0 µM 98% | [3]; at 1.2 µM 90% | [3]; at 3.7 µM 102% | [3]; at 11.0 µM 100% | [3]; at 33.0 µM 99% | [3]; at 100.0 µM 99% | [4]; at 1.2 µM 99% | [4]; at 3.7 µM 101% | [4]; at 11.0 µM 100% | [4]; at 33.0 µM 100% | [4]; at 50.0 µM 92.2% | [4]; at 100.0 µM 99% | [5]; at 1.2 µM 97% | [5]; at 3.7 µM 101% | [5]; at 11.0 µM 100% | [5]; at 33.0 µM 99% | [5]; at 50.0 µM 93.7% | [5]; at 100.0 µM 99% | [6]; at 1.2 µM 99% | [6]; at 3.7 µM 102% | [6]; at 11.0 µM 100% | [6]; at 33.0 µM 100% | [6]; at 100.0 µM 100% | [7]; [17] 101% | [7]; [18] 98% | [8]; at 3.7 µM 101% | [8]; at 11.0 µM 99% | [8]; at 33.0 µM 99% | [8]; at 100.0 µM 99% | [9]; [17] 73% | [9]; [18] 100% | [10]; at 1.2 µM 98% | [10]; at 3.7 µM 101% | [10]; [17] 101% | [10]; at 11.0 µM 99% | [10]; at 33.0 µM 100% | [10]; [18] 98% | [10]; at 100.0 µM 99% | [11]; at 1.2 µM 76% | [11]; at 3.7 µM 101% | [11]; at 11.0 µM 99% | [11]; at 33.0 µM 99% | [11]; at 100.0 µM 99% | [12]; at 1.2 µM 96% | [12]; at 3.7 µM 101% | [12]; at 11.0 µM 100% | [12]; at 33.0 µM 97% | [12]; at 100.0 µM 99% | [13]; at 1.2 µM 92% | [13]; at 3.7 µM 102% | [13]; at 11.0 µM 99% | [13]; at 33.0 µM 99% | [13]; at 100.0 µM 99% | [14]; at 50.0 µM 92.7% | [15]; at 1.2 µM 85% | [15]; at 3.7 µM 99% | [15]; at 11.0 µM 99% | [15]; at 33.0 µM 93% | [15]; at 100.0 µM 99%
inactive: [4]; [17] 15% | [4]; [18] 51% | [5]; [17] 44% | [5]; [18] 42% | [8]; at 1.2 µM 63% | [14]; [17] 22% | [14]; [18] 42%

COc1ccc2c(C)cc(N/N=C/c3sccc3C)nc2c1
inactive: [1]; at 1.2 µM -31% | [1]; at 3.7 µM -45% | [1]; at 11.0 µM -35% | [1]; at 33.0 µM 29% | [1]; at 100.0 µM 18% | [2]; at 1.2 µM -30% | [2]; at 3.7 µM -32% | [2]; at 11.0 µM -15% | [2]; at 33.0 µM 63% | [2]; at 100.0 µM 66% | [3]; at 1.2 µM -11% | [3]; at 3.7 µM -10% | [3]; at 11.0 µM -4% | [3]; at 33.0 µM 24% | [3]; at 100.0 µM 21% | [5]; at 1.2 µM -22% | [5]; at 3.7 µM -28% | [5]; [17] 12% | [5]; at 11.0 µM -8% | [5]; at 33.0 µM 57% | [5]; at 50.0 µM 50% | [5]; at 100.0 µM 46% | [6]; at 1.2 µM -53% | [6]; at 3.7 µM -27% | [6]; at 11.0 µM -10% | [6]; at 33.0 µM 35% | [6]; at 100.0 µM 31% | [7]; [17] 19% | [7]; [18] 8% | [8]; at 1.2 µM -6% | [8]; at 3.7 µM -9% | [8]; at 11.0 µM 0% | [8]; at 33.0 µM 65% | [8]; at 100.0 µM 56% | [9]; [17] 4% | [9]; [18] -26% | [9]; at 50.0 µM 45.8% | [10]; at 1.2 µM -11% | [10]; at 3.7 µM 10% | [10]; [17] 13% | [10]; at 11.0 µM -7% | [10]; [18] -26% | [10]; at 50.0 µM 45.1% | [11]; at 1.2 µM 13% | [11]; at 3.7 µM -6% | [11]; at 11.0 µM 24% | [12]; at 1.2 µM -27% | [12]; at 3.7 µM -5% | [12]; at 11.0 µM -7% | [12]; at 33.0 µM 60% | [12]; at 100.0 µM 56% | [13]; at 1.2 µM -34% | [13]; at 3.7 µM -37% | [13]; at 11.0 µM 14% | [14]; [17] 27% | [15]; at 1.2 µM 3% | [15]; at 3.7 µM -4% | [15]; at 11.0 µM 6%
active: [5]; [18] 92% | [7]; at 50.0 µM 80.3% | [10]; at 33.0 µM 88% | [10]; at 100.0 µM 82% | [11]; at 33.0 µM 78% | [11]; at 100.0 µM 73% | [13]; at 33.0 µM 88% | [13]; at 100.0 µM 78% | [14]; [18] 94% | [14]; at 50.0 µM 76.3% | [15]; at 33.0 µM 85% | [15]; at 100.0 µM 70%

c1cc2ccc3cc4ncccc4c4ccc(c1)c2c34
inactive: [2]; at 1.2 µM -2% | [2]; at 3.7 µM 3% | [2]; at 11.0 µM 9% | [2]; at 33.0 µM 54% | [3]; at 1.2 µM 8% | [3]; at 3.7 µM 35% | [16]; at 1.2 µM -2% | [16]; at 3.7 µM -1% | [16]; at 11.0 µM 11% | [4]; at 1.2 µM 2% | [4]; at 3.7 µM 13% | [5]; at 1.2 µM -2% | [5]; at 3.7 µM 1% | [5]; [17] 23% | [5]; at 11.0 µM 13% | [5]; at 33.0 µM 65% | [6]; at 1.2 µM 1% | [6]; at 3.7 µM 7% | [6]; at 11.0 µM 20% | [6]; at 33.0 µM 68% | [7]; [17] 34% | [8]; at 1.2 µM -3% | [8]; at 3.7 µM -3% | [8]; at 11.0 µM 1% | [8]; at 33.0 µM 21% | [8]; at 100.0 µM 65% | [9]; [17] 15% | [10]; at 1.2 µM -2% | [10]; at 3.7 µM 1% | [10]; [17] 27% | [10]; at 11.0 µM 36% | [11]; at 1.2 µM 0% | [11]; at 3.7 µM 0% | [11]; at 11.0 µM 15% | [11]; at 33.0 µM 53% | [12]; at 1.2 µM -2% | [12]; at 3.7 µM 0% | [12]; at 11.0 µM 22% | [13]; at 1.2 µM -2% | [13]; at 3.7 µM 0% | [13]; at 11.0 µM 25% | [14]; [17] 32% | [15]; at 1.2 µM 4% | [15]; at 3.7 µM 7% | [15]; at 11.0 µM 35%
active: [2]; at 100.0 µM 75% | [3]; at 11.0 µM 73% | [3]; at 33.0 µM 92% | [3]; at 100.0 µM 92% | [16]; at 33.0 µM 76% | [16]; at 100.0 µM 84% | [4]; [17] 74% | [4]; at 11.0 µM 70% | [4]; at 33.0 µM 93% | [4]; [18] 96% | [4]; at 50.0 µM 97.9% | [4]; at 100.0 µM 93% | [5]; [18] 97% | [5]; at 50.0 µM 97.5% | [5]; at 100.0 µM 82% | [6]; at 100.0 µM 79% | [7]; [18] 93% | [7]; at 50.0 µM 98.2% | [9]; [18] 90% | [9]; at 50.0 µM 92.3% | [10]; at 33.0 µM 84% | [10]; [18] 96% | [10]; at 50.0 µM 98.9% | [10]; at 100.0 µM 90% | [11]; at 100.0 µM 85% | [12]; at 33.0 µM 83% | [12]; at 100.0 µM 88% | [13]; at 33.0 µM 83% | [13]; at 100.0 µM 85% | [14]; [18] 97% | [14]; at 50.0 µM 97.8% | [15]; at 33.0 µM 87% | [15]; at 100.0 µM 90%
